Compounds with a hit are over-represented: about 21% of the library has one in this group of screens.
Shiga toxin inh: A qHTS for Small Molecule Inhibitors of Shiga Toxin; AID 2315, 2010; inhibition, % at 38.7 µM; Vero cells, Shiga toxin protein synthesis inhibition reporter; actives 9.2% (n = 290,000); in the data active = inhibition mostly above about 28%, no sharp cut-off; inactive = mostly below about 43%; also: 0% is about no effect
HCV inh: qHTS Assay for Inhibitors of Hepatitis C Virus (HCV); Huh7.5.1 HCVcc-Cre infection, luciferase reporter, 44 h; Potency, µM (series often up to 41.8 µM), for inactives: at the highest dose activity change, negative = inhibition, usual class: inhibitors; actives 3.4% (n = 340,000); AID 651820, 2012; also: potency is read from the fitted curve at half-maximal effect; % is scaled to controls: 0 for no effect and ±100 for the full control effect
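Cells (1,000/well) were plated 4 h before compound, then infected with HCVcc-Cre virus (~0.5 moi). After 44 h further culture, infection was read as luciferase luminescence following a 15 min substrate incubation at room temperature.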
Pf growth 96h: Primary qHTS for delayed death inhibitors of the malarial parasite plastid, 96 hour incubation; P. falciparum luciferase reporter growth, 96 h; Potency, µM (doses to about 28.7 µM), inactives show at the top dose activity change, negative = inhibition, usual class: inhibitors; actives 6.9% (n = 320,000); also: potency is read from the fitted curve at half-maximal effect; % is scaled to controls: 0 for no effect and ±100 for the full control effect
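Cell-based qHTS: luciferase-tagged P. falciparum in erythrocytes (2% hematocrit, 0.05% parasitemia final) incubated with compounds for 96 hours, 37 C, 5% CO2; luciferase detection reagent then added and luminescence measured.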
Pf growth 48h: Primary qHTS for delayed death inhibitors of the malarial parasite plastid, 48 hour incubation. Potency, µM (highest dose often 28.7 µM), without a hit: at the highest dose activity change, negative = inhibition, hits mostly inhibitors. P. falciparum luciferase growth in erythrocytes, 48 h. actives 5.9% (n = 310,000); also: potency is read from the fitted curve at half-maximal effect; % is scaled to controls: 0 for no effect and ±100 for the full control effect
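Luminescence readout; reporter = integrated firefly luciferase in P. falciparum. RBC culture at 2% hematocrit, 0.1% parasitemia final, 37 C/5% CO2; decreased signal taken as growth inhibition.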
HCMV inh: qHTS Assay for inhibitors of the human cytomegalovirus (HCMV); HFF cells, HCMV-luciferase reporter, 72 h; hits give low values; activity change, negative = inhibition, % at 57.5 µM; actives 4.5% (n = 410,000); AID 1259415, 2018; in the data active = activity change below about -60%; inconclusive = no clear call, values can overlap the other calls; inactive = above about -39%; also: % is scaled to controls: 0 for no effect and ±100 for the full control effect
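HFF cells seeded 16 h at 37C, treated with compounds, infected with luciferase-reporter HCMV at MOI 1 PFU/cell; luciferase read at 72 h post infection, normalized to buffer-only and Salinomycin controls.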
CHX counter: Cycloheximide Counterscreen for Small Molecule Inhibitors of Shiga Toxin. cell reporter, cycloheximide protein synthesis inhibition counterscreen. max response, %. actives 12% (n = 300,000); in the data active = max response mostly above about 13%, no sharp cut-off; inactive = mostly below about 14%; also: read at 38.3 µM for the half of the compounds with a filed dose; 0% is about no effect
The depositor's hits bear a star. Unless noted, calls follow the shape of the dose curve; as a rule, active = well fitted inhibition curve with a large enough effect; inconclusive = small, poorly fitted or top-dose-only effect, or another doubt; inactive = no such curve, though single readings can be large or run the other way.

`COc1ccc(/C=C/c2n[nH]c(=O)c(C#N)c2C)cc1` gave Shiga toxin inh 24, HCV inh -24%, Pf growth 96h 9%, Pf growth 48h inconclusive, HCMV inh inconclusive and CHX counter 4.
For CC(C)CN1C(=O)c2ccc(NC(=O)c3ccco3)cc2C1=O the results were Shiga toxin inh 61*, HCV inh 1%, Pf growth 96h inconclusive, Pf growth 48h -8%, HCMV inh -4 and CHX counter 49*.
`NC(=S)N=Nc1c(O)[nH]c2cc(F)c(F)cc12` gave Shiga toxin inh -3, HCV inh -4%, Pf growth 96h 9.3µM*, Pf growth 48h inconclusive, HCMV inh -29 and CHX counter -3.
`CCCNC(=O)Cn1nc(C(F)(F)F)c2c1CCCC2` gave Shiga toxin inh 25, HCV inh 3%, Pf growth 96h 18%, Pf growth 48h 8%, HCMV inh -34 and CHX counter -2.
`O=C(NCCC1CCCCN1S(=O)(=O)c1ccccc1)C(=O)NCc1ccccc1` (configuration not stated) gave HCV inh -3%, Pf growth 96h 17µM*, Pf growth 48h -21% and HCMV inh -13.
For Cc1cc(C)cc(NC(=O)C(OC(=O)c2ccc(NC(=O)CC#N)cc2)c2ccccc2)c1 (configuration not stated) the results were HCV inh -3%, Pf growth 96h 10µM*, Pf growth 48h 10µM* and HCMV inh -4.
CCCS/C(N)=N/N=C/c1ccccc1O was read as Shiga toxin inh 50*, HCV inh -26%, Pf growth 48h 164%, HCMV inh 25 and CHX counter 38*.
`Cc1ccc(S(=O)(=O)N2CCC(C(=O)NC3CCCC3)CC2)cc1Cl` gave Shiga toxin inh -5, HCV inh -4%, Pf growth 96h 1.3µM*, Pf growth 48h inconclusive, HCMV inh 20 and CHX counter -5.
`CN1CCN(c2ccc(-c3cc(NC=O)c4ncc(-c5ccccc5)n4c3)cc2)CC1` gave HCMV inh 4.
`O=C(c1ccc(Br)cc1)N(Cc1ccco1)C1CCS(=O)(=O)C1` (configuration not stated) gave Shiga toxin inh 20, HCV inh 18%, Pf growth 96h inconclusive, Pf growth 48h 14%, HCMV inh -9 and CHX counter -3.
For Cc1cc(C)c(C)c(OCCOCCNCc2ccccc2)c1 the results were Shiga toxin inh -17, HCV inh inconclusive, Pf growth 96h 35%, Pf growth 48h -4%, HCMV inh 90 and CHX counter -5.
COc1ccc(NC(=O)c2cnc3sc(N4CCOCC4)nn3c2=O)c(OC)c1 was read as HCMV inh 15.
O=C(Cn1c(C(F)(F)F)nc2ccccc21)OCC(=O)c1c[nH]c2ccccc12 was read as Shiga toxin inh 5, HCV inh 30%, Pf growth 96h 4.1µM*, Pf growth 48h 12µM*, HCMV inh 38 and CHX counter 1.
`CCn1cc(Br)c(C(=O)Nc2ccc(C(=O)OC(C)C)cc2)n1` gave Shiga toxin inh 55, HCV inh inconclusive, Pf growth 48h inconclusive, HCMV inh 16 and CHX counter 36.
`c1ccc2sc(SCc3ccc(-c4nnco4)cc3)nc2c1` gave Shiga toxin inh 73*, HCV inh inconclusive, Pf growth 96h inconclusive, Pf growth 48h 0%, HCMV inh 81 and CHX counter 38*.
`COc1cccc(CNc2ccc3c(c2)nc(C)n3C)c1OC` gave Shiga toxin inh 61*, HCV inh 7%, Pf growth 96h inconclusive, Pf growth 48h 32%, HCMV inh 39 and CHX counter 33*.

Screening data (PubChem BioAssay)
